Reference: the supplement of paper PMC3545927
The other results are listed elsewhere or left out. No count for the full screen is at hand.

Target: furin, P09958
Test: furin cleavage Z-score vs untreated control; higher = more cleavage, active = 3.5 or more, inactive = 1 or less, 8 variable residues between constant flanks
Procedure, shortened: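 Read counts from sequencing released DNA gave abundance for each bead-bound 8-mer peptide–cDNA fusion cut by purified furin over 7.5, 15 or 30 min. The cleavage Z-score compares log counts with furin-free reactions after lowess adjustment and median absolute deviation scaling.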
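Also: purified furin at 1:10 enzyme:substrate in 50 mM HEPES pH 7.5.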

Sequence of furin, P09958 (P09958 whole entry): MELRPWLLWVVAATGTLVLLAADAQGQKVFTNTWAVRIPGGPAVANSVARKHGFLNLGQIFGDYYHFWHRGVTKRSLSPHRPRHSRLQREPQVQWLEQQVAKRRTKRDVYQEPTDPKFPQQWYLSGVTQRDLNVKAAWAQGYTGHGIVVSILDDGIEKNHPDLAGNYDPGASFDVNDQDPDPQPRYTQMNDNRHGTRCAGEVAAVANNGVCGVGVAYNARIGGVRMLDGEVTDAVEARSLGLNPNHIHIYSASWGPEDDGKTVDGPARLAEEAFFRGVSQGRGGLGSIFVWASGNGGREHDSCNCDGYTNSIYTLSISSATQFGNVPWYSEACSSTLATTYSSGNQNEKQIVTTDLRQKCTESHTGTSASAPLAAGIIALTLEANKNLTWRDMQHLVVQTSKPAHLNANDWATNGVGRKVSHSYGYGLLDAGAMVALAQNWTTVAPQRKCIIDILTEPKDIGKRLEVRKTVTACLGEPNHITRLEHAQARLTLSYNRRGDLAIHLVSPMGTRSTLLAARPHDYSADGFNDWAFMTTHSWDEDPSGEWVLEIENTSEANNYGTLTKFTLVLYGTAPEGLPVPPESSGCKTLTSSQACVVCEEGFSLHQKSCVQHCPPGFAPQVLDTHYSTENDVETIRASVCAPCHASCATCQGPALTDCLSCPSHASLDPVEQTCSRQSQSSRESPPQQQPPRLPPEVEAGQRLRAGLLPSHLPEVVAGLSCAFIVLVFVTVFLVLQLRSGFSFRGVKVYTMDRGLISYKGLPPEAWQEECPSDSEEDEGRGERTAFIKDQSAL

| Sequence | furin cleavage Z-score (7.5 min) | furin cleavage Z-score (15 min) | furin cleavage Z-score (30 min) |
| --- | --- | --- | --- |
| CAERGFFYTPAGNASASA [EK9] | -0.00549 (inactive) | -1.03 (inactive) | -0.153 (inactive) |
| CAVVCCSMSFAGNASASA [HC2087] | -0.658 (inactive) | 0.464 (inactive) | -0.984 (inactive) |
| CAEKVTSTWVAGNASASA [HC2174] | -0.438 (inactive) | 1.1 | -0.0879 (inactive) |
| CAEGQRKRRNAGNASASA [FS-19] | 11.4 (active) | 10.7 (active) | 8.22 (active) |
| CACCRRKRRNAGNASASA [FS-1188] | 10.9 (active) | 10.1 (active) | 9.12 (active) |
| CAGCTTPCSGAGNASASA [HC1956] | -0.873 (inactive) | -0.658 (inactive) | -0.0577 (inactive) |
| CAGGAARALAAGNASASA [HC233] | 0.841 (inactive) | -0.114 (inactive) | -0.813 (inactive) |
| CAWTPCSGSWAGNASASA [HC1828] | -0.899 (inactive) | -0.739 (inactive) | -0.599 (inactive) |
| CAEVVTSEWVAGNASASA [HC2212] | 0.969 (inactive) | -0.725 (inactive) | -0.598 (inactive) |
| CATTPCSISWAGNASASA [HC1884] | 1.02 | 2.64 | 0.615 (inactive) |
| CARSDRSVPSAGNASASA [FS-2236] | -0.464 (inactive) | -1.02 (inactive) | -0.799 (inactive) |
| CARSIRSSQNAGNASASA [FS-2806] | 3.82 (active) | 4.88 (active) | 5.06 (active) |
| CARSIRSVAIAGNASASA [FS-3081] | -0.459 (inactive) | 0.367 (inactive) | 2.74 |
| CARSIRSTGSAGNASASA [FS-1971] | 8.51 (active) | 7.83 (active) | 8.71 (active) |
| CAGEVPSTEDAGNASASA [HC1096] | -0.773 (inactive) | -0.136 (inactive) | 0.506 (inactive) |
| CAPTPCSAHLAGNASASA [HC2479] | -0.112 (inactive) | 0.764 (inactive) | 1.86 |
| CAFAPTLWARAGNASASA [HC1578] | 0.686 (inactive) | -1.55 (inactive) | 0.247 (inactive) |
| CAHSKRRVRDAGNASASA [FS-663] | 13.2 (active) | 12.9 (active) | 9.58 (active) |
| CAAKSRPKRRAGNASASA [FS-641] | 10.7 (active) | 12 (active) | 8.13 (active) |
| CAHSSRPVRDAGNASASA [FS-1594] | 6.49 (active) | 7.91 (active) | 7.38 (active) |
| CAADVIPVRRAGNASASA [HC729] | -0.626 (inactive) | 1.64 | 0.64 (inactive) |
| CAAKSRPVRGAGNASASA [FS-523] | 6.42 (active) | 5.25 (active) | 5.42 (active) |

| Sequence | furin cleavage Z-score (7.5 min) | furin cleavage Z-score (15 min) | furin cleavage Z-score (30 min) |
| --- | --- | --- | --- |
| CAAKSKFGYGAGNASASA [HC1419] | 0.282 (inactive) | 0.423 (inactive) | 0.234 (inactive) |
| CAKIARPKKRAGNASASA [FS-40] | 0.288 (inactive) | -0.123 (inactive) | -0.964 (inactive) |
| CAHSKRKISWAGNASASA [FS-2865] | 1.39 | 0.543 (inactive) | 1.88 |
| CAMSKRDVLDAGNASASA [FS-2873] | -0.828 (inactive) | -0.533 (inactive) | -0.677 (inactive) |
| CAGCTWMNSTAGNASASA [HC436] | 0.97 (inactive) | 0.0364 (inactive) | 1.16 |
| CAAAGQLDLSAGNASASA [HC1641] | -0.412 (inactive) | 0.71 (inactive) | -1.04 (inactive) |
| CAEVNTSTWVAGNASASA [HC2201] | 0.639 (inactive) | 0.541 (inactive) | 1.06 |
| CAVVCKSMSYAGNASASA [HC91] | -0.0467 (inactive) | 0.255 (inactive) | 0.551 (inactive) |
| CATWPCSGSWAGNASASA [HC1848] | -0.614 (inactive) | -1.25 (inactive) | -0.879 (inactive) |
| CASLTPCTCGAGNASASA [HC720] | -1.42 (inactive) | -1.23 (inactive) | -1.24 (inactive) |
| CALEECSQHLAGNASASA [HC1665] | 0.42 (inactive) | 0.627 (inactive) | 0.0701 (inactive) |
| CARKSRPVSVAGNASASA [FS-2273] | 0.443 (inactive) | -0.359 (inactive) | 1.47 |
| CAAKSRPVRDAGNASASA [FS-522] | 8.85 (active) | 8.99 (active) | 6.37 (active) |
| CARPKRGWVWAGNASASA [FS-2164] | -0.398 (inactive) | -0.529 (inactive) | 2.44 |
| CARVKRGSKVAGNASASA [FS-2100] | 2.43 | 3.33 | 4.45 (active) |
| CARSKRGWVWAGNASASA [FS-2605] | 0.844 (inactive) | 3.21 | 4 (active) |
| CARVKRIFYQAGNASASA [FS-2530] | 1.69 | -1.51 (inactive) | 0.645 (inactive) |
| CARSKRSWMWAGNASASA [FS-2459] | 0.863 (inactive) | 2.1 | 6.05 (active) |
| CARVESENKVAGNASASA [HC1282] | 0.35 (inactive) | -0.0116 (inactive) | 1.18 |
| CARVKRGWVWAGNASASA [FS-2101] | 2.07 | 4.37 (active) | 8.77 (active) |
| CAAKSVCGPVAGNASASA [HC410] | -0.0296 (inactive) | 1.97 | -1.19 (inactive) |
